Source: the antibiotic and cytotoxicity screens of Wong et al. (2023)
About 3,300 (8.5%) of roughly 39,000 compounds were called active. Many of the other results were omitted from the sample, so actives are more common in it than they were.

Tested on: HepG2
Experiment: cytotoxicity call (relative viability < 0.9)
Details: 10 µM

Row | SMILES | cytotoxicity call
1 | COc1ccc(S(=O)(=O)Nc2ccc3c(c2)C(=O)N([C@@H](C)CO)C[C@@H](C)[C@@H](CN(C)CC2CCCCC2)OCCCC[C@@H](C)O3)cc1 | active
2 | O=C(N[C@H]1CC[C@H](CCNS(=O)(=O)c2ccc(F)cc2)O[C@H]1CO)C1CC1 | inactive
3 | C[C@@H]1CCCCO[C@@H](CN(C)C(=O)C2CCCCC2)[C@@H](C)CN([C@@H](C)CO)C(=O)c2cc(NS(=O)(=O)c3ccc(Cl)cc3)ccc2O1 | inactive
4 | O=c1c(O)c(-c2ccc(O)c(O)c2)oc2cc(O)ccc12 | active
5 | C[C@H](O)[C@H](O)[C@@H](O)[C@@H](O)/C=N/NC(=O)c1ccccn1 | inactive
6 | C[C@H](CO)N1C[C@H](C)[C@@H](CN(C)Cc2ccc(-c3ccccc3)cc2)Oc2c(NC(=O)CCCCCC(=O)Nc3ccccc3N)cccc2C1=O | active
7 | C[C@H](CO)N1C[C@H](C)[C@@H](CN(C)Cc2ccc(-c3ccccc3)cc2)Oc2ccc(NC(=O)NC3CCCCC3)cc2C1=O | inactive
8 | C[C@@H]1CN([C@H](C)CO)C(=O)c2cc(NC(=O)Nc3cccc4ccccc34)ccc2O[C@H]1CN(C)Cc1ccc(-c2ccccc2)cc1 | active
9 | C[C@H](CO)N1C[C@H](C)[C@@H](CN(C)CC2CCCCC2)Oc2ccc(NC(=O)Nc3cccc4ccccc34)cc2CC1=O | inactive
10 | CCCC#Cc1ccc2c(c1)O[C@H](CN(C)S(=O)(=O)c1cccc(OC)c1)[C@H](C)CN([C@H](C)CO)S2(=O)=O | inactive
11 | C=CCOC(=O)[C@@H]1[C@H]2C(=O)O[C@H](c3ccccc3)[C@H](c3ccccc3)N2[C@H](c2ccc(OCCOC(=O)[C@H]3C[C@H]4C(=O)N[C@@H](CC(C)C)C(=O)N4[C@H]3c3cccc(OCCO)c3)cc2)[C@@]12C(=O)Nc1ccccc12 | inactive
12 | CO[C@@H]1CN(C)C(=O)c2cc(NC(=O)c3cc(C)on3)ccc2OC[C@@H](C)N(C(=O)C2CCC2)C[C@H]1C | inactive
13 | COc1cccc(NC(=O)N(C)C[C@H]2Oc3ncc(C#Cc4ccncc4)cc3C(=O)N([C@H](C)CO)C[C@@H]2C)c1 | inactive
14 | C[C@H](CO)N1C[C@H](C)[C@H](CN(C)S(=O)(=O)c2ccc(Cl)cc2)Oc2c(NC(=O)Nc3ccc(C(F)(F)F)cc3)cccc2C1=O | inactive
15 | Cn1c(=O)[nH]c(=O)c2[nH]cnc21 | inactive
16 | COc1ccc(S(=O)(=O)N(C)C[C@@H]2Oc3c(NC(=O)Nc4cccc5ccccc45)cccc3C(=O)N([C@@H](C)CO)C[C@H]2C)cc1 | inactive
17 | C[C@@H]1CCCCO[C@@H](CN(C)CC2CC2)[C@@H](C)CN([C@H](C)CO)C(=O)c2cc(NC(=O)Nc3ccc(F)cc3)ccc2O1 | inactive
18 | C[C@H](CO)N1C[C@H](C)[C@@H](CN(C)C(=O)Cc2ccccc2)OCCCC[C@H](C)Oc2ccc(NC(=O)Nc3ccc4c(c3)OCO4)cc2C1=O | inactive
19 | Cc1ccc(S(=O)(=O)N(C)C[C@@H]2Oc3c(NS(=O)(=O)c4ccccc4)cccc3C(=O)N([C@H](C)CO)C[C@@H]2C)cc1 | inactive
20 | C[C@H](CO)N1C[C@H](C)[C@H](CN(C)Cc2ccc(-c3ccccc3)cc2)Oc2ccc(NS(=O)(=O)c3ccccc3)cc2C1=O | inactive
21 | Cc1ccc(S(=O)(=O)Nc2cccc3c2O[C@H](CN(C)Cc2ccc(-c4ccccc4)cc2)[C@@H](C)CN([C@@H](C)CO)C3=O)cc1 | inactive
22 | COC(=O)c1c2oc(c1C(=O)OC)C(=O)N[C@@H](Cc1ccccc1)Cn1cc(nn1)[C@H](Cc1ccccc1)NC(=O)N[C@@H](CO)CC2 | inactive
23 | CC(C)C[C@@H]1NC(=O)[C@@H]2C[C@H](C(=O)NCCCCCCN(C)C)[C@H](c3cccc(OCCO)c3)N2C1=O | inactive
24 | C[C@@H]1CN([C@H](C)CO)C(=O)c2cc(NC(=O)Cc3cn(C)c4ccccc34)ccc2O[C@H]1CN(C)Cc1ccc(C(F)(F)F)cc1 | inactive
25 | C[C@H](CO)N1C[C@H](C)[C@H](CN(C)C(=O)CCC(F)(F)F)OCc2ccccc2-c2c(n(C)c3ccccc23)C1=O | inactive
26 | C[C@H]1CN([C@@H](C)CO)S(=O)(=O)c2ccc(C#CC3CCCC3)cc2O[C@H]1CN(C)Cc1cncnc1 | inactive
27 | C[C@@H]1CN([C@H](C)CO)C(=O)c2cccc(NC(=O)Nc3cccc4ccccc34)c2O[C@H]1CN(C)C(=O)Nc1ccc2c(c1)OCO2 | inactive

Row | SMILES | cytotoxicity call
28 | COc1cccc(NC(=O)N[C@@H]2CC[C@H](CC(=O)N3CCOCC3)O[C@@H]2CO)c1 | inactive
29 | NC1CCCCC1N.O=C1[O][Pt][O]C1=O (stereo not given) | active
30 | O=C1CCNCCN1 | inactive
31 | C[C@@H]1CCCCO[C@@H](CN(C)Cc2ccc3c(c2)OCO3)[C@@H](C)CN([C@H](C)CO)C(=O)c2cc(NS(=O)(=O)c3ccc(Cl)cc3)ccc2O1 | active
32 | C[C@H](CO)N1C[C@H](C)[C@H](CN(C)CC2CC2)OCCCC[C@H](C)Oc2ccc(NC(=O)Nc3ccc(F)cc3)cc2C1=O | inactive
33 | C[C@@H]1CN([C@@H](C)CO)C(=O)Cc2cc(NC(=O)NC3CCCCC3)ccc2O[C@@H]1CN(C)Cc1ccc(Oc2ccccc2)cc1 | active
34 | C[C@@H]1CCCCO[C@@H](CN(C)CC2CCCCC2)[C@@H](C)CN([C@@H](C)CO)C(=O)c2cc(NC(=O)NC3CCCCC3)ccc2O1 | inactive
35 | N=C(N=C(N)N)N1CCOCC1 | inactive
36 | CC(C)NC(=O)Nc1ccc2c(c1)CC(=O)N([C@@H](C)CO)C[C@@H](C)[C@H](CN(C)S(=O)(=O)c1cn(C)cn1)O2 | inactive
37 | Cc1ccc(S(=O)(=O)Nc2ccc3c(c2)C(=O)N([C@H](C)CO)C[C@@H](C)[C@H](CN(C)C(=O)Nc2ccc(F)cc2)OCCCC[C@@H](C)O3)cc1 | active
38 | O=C(CN1CCOCC1)NCC[C@@H]1CC[C@@H](NC(=O)Nc2ccccc2)[C@H](CO)O1 | inactive
39 | COc1ccccc1S(=O)(=O)N(C)C[C@@H]1Oc2c(NC(=O)Nc3cccc4ccccc34)cccc2C(=O)N([C@@H](C)CO)C[C@H]1C | inactive
40 | CC(=O)N[C@@H](Cc1ccccc1)C(=O)NN | inactive
41 | COc1ccc(NC(=O)Nc2ccc3c(c2)C(=O)N([C@H](C)CO)C[C@H](C)[C@@H](CN(C)C(=O)Nc2ccc4c(c2)OCO4)OCCCC[C@H](C)O3)cc1 | active
42 | C[C@@H]1CCCCO[C@@H](CN(C)C(=O)Nc2cccc3ccccc23)[C@@H](C)CN([C@@H](C)CO)C(=O)c2cc(NC(=O)C3CCCCC3)ccc2O1 | inactive
43 | C[C@@H]1COC(=O)[C@@H](Cc2ccc(F)cc2)CCC=CC[C@@H](CC(=O)N[C@H](CO)Cc2ccccc2)C(=O)N1 | inactive
44 | CN1CCN(C(=O)C[C@@H]2C=C[C@H](NC(=O)Cc3ccccn3)[C@@H](CO)O2)CC1 | inactive
45 | CN1C(=O)c2cc(NC(=O)c3cscn3)ccc2OC[C@@H]2O[C@H](CC(=O)N3CCOCC3)CC[C@@H]21 | inactive
46 | COc1ccc(CN(C)C[C@H]2OCCCC[C@H](C)Oc3ccc(NC(=O)NC4CCCCC4)cc3C(=O)N([C@@H](C)CO)C[C@H]2C)cc1 | active
47 | COc1ccsc1C(N)=O | inactive
48 | C=CCOC(=O)[C@H]1[C@@H]2C(=O)O[C@@H](c3ccccc3)[C@@H](c3ccccc3)N2[C@@H](c2ccc(OCCOC(=O)[C@H]3C[C@H]4C(=O)NCC(=O)N4[C@H]3c3cccc(OCCO)c3)cc2)[C@]12C(=O)Nc1ccc(I)cc12 | inactive
49 | C[C@H]1CN([C@@H](C)CO)C(=O)Cc2cc(NC(=O)Nc3ccc(F)cc3)ccc2O[C@H]1CN(C)CC1CCCCC1 | active
50 | Cc1ccc(S(=O)(=O)Nc2ccc3c(c2)C(=O)N([C@H](C)CO)C[C@H](C)[C@H](CN(C)Cc2ccc(Cl)c(Cl)c2)OCCCC[C@H](C)O3)cc1 | inactive
51 | C[C@H]1CCCCO[C@H](CN(C)Cc2ccccc2)[C@@H](C)CN([C@@H](C)CO)C(=O)c2cc(NC(=O)NC3CCCCC3)ccc2O1 | active
52 | COc1ccc(CN(C)C[C@@H]2Oc3ccc(NC(=O)Cn4cnnn4)cc3CC(=O)N([C@H](C)CO)C[C@H]2C)cc1 | inactive
53 | C[C@@H]1CCCCO[C@@H](CN(C)S(=O)(=O)c2cccs2)[C@H](C)CN([C@H](C)CO)C(=O)c2cc(NS(=O)(=O)c3ccc(Cl)cc3)ccc2O1 | active
